{"source": "the OligoGym collection", "data": [{"target": "GHSR", "assay": "pooled miR-30 sensor sort-seq; sequence = guide strand", "settings": "shRNA", "values": [{"sequence": "TTGGAAAATAAATATCGCCCTA", "sensor-assay potency score (higher = more potent)": -0.35}, {"sequence": "AAGTCTGAACACTGCCACCCGG", "sensor-assay potency score (higher = more potent)": -1.26}, {"sequence": "ATCTGAGCAATCTCCAAGGAGC", "sensor-assay potency score (higher = more potent)": -1.45}, {"sequence": "TTGCTTGTGGTTCTGGTCCCTG", "sensor-assay potency score (higher = more potent)": -0.711}, {"sequence": "TGGAAAATAAATATCGCCCTAC", "sensor-assay potency score (higher = more potent)": -0.395}, {"sequence": "TTGAACCCCGGCTCTTCGCTGG", "sensor-assay potency score (higher = more potent)": -0.129}, {"sequence": "TAGCGCTCGACGCTCAGCGCTG", "sensor-assay potency score (higher = more potent)": -1.17}, {"sequence": "TAGAAGAGGACAAAGGACACGA", "sensor-assay potency score (higher = more potent)": 0.735}, {"sequence": "TTGGACATGATGTTGTACAGAA", "sensor-assay potency score (higher = more potent)": 0.099}]}, {"target": "GINS3", "assay": "pooled miR-30 sensor sort-seq; sequence = guide strand", "settings": "shRNA", "values": [{"sequence": "TTTCTTTCTCAACCTGAGGTTG", "sensor-assay potency score (higher = more potent)": -0.934}, {"sequence": "TAGTGCTTGCTTAACCAGGTTC", "sensor-assay potency score (higher = more potent)": -0.37}, {"sequence": "TACAAGGTCAACCAGCTCCTAT", "sensor-assay potency score (higher = more potent)": -1.16}, {"sequence": "TTATTTAGGAAGGACTTTGATT", "sensor-assay potency score (higher = more potent)": -0.522}, {"sequence": "TTATAAAAACAACAATTCCATC", "sensor-assay potency score (higher = more potent)": -1.34}, {"sequence": "TTCTATGCAATAATGTTGCAAA", "sensor-assay potency score (higher = more potent)": -0.524}, {"sequence": "TTCTCTTCTTGTAATTCTGAAC", "sensor-assay potency score (higher = more potent)": -1.11}, {"sequence": "TTTGTGGCTAGTGAAACTGTAC", "sensor-assay potency score (higher = more potent)": -0.833}, {"sequence": "TTTCTCTTCTTGTAATTCTGAA", "sensor-assay potency score (higher = more potent)": -0.125}, {"sequence": "TAGTGAAACTGTACATCTGAAG", "sensor-assay potency score (higher = more potent)": -1.07}, {"sequence": "TTTATTTAGCACTAAAATCAAA", "sensor-assay potency score (higher = more potent)": -1.42}, {"sequence": "TCTTCTTGTAATTCTGAACGAG", "sensor-assay potency score (higher = more potent)": -0.383}]}, {"target": "GIPC2", "assay": "pooled miR-30 sensor sort-seq; sequence = guide strand", "settings": "shRNA", "values": [{"sequence": "TTAACTTCTTAGCAACATCATA", "sensor-assay potency score (higher = more potent)": -1.57}, {"sequence": "TTTCTCCTGATGACTTTCCAGC", "sensor-assay potency score (higher = more potent)": -1.05}, {"sequence": "ATACACATGAAATTAAACCAGA", "sensor-assay potency score (higher = more potent)": -0.735}, {"sequence": "TTACTTTGTCCTTTCCAGCTTC", "sensor-assay potency score (higher = more potent)": -0.236}, {"sequence": "ATATGAAATCTTCTAGTCCTAG", "sensor-assay potency score (higher = more potent)": -0.694}, {"sequence": "TTAGGTTCTATTAACTTCATAG", "sensor-assay potency score (higher = more potent)": -0.883}, {"sequence": "TTTATACACATTCACTTCTTTT", "sensor-assay potency score (higher = more potent)": -1.24}, {"sequence": "TAACTTCTTAGCAACATCATAG", "sensor-assay potency score (higher = more potent)": -1.26}, {"sequence": "TAACTGAGTCAATAACACCACC", "sensor-assay potency score (higher = more potent)": -0.972}, {"sequence": "TTAACTGAGTCAATAACACCAC", "sensor-assay potency score (higher = more potent)": 0.431}, {"sequence": "TATGAAATCTTCTAGTCCTAGT", "sensor-assay potency score (higher = more potent)": -0.186}, {"sequence": "TAAAAGCATAGCCAACACCATT", "sensor-assay potency score (higher = more potent)": -1.62}]}, {"target": "GIP", "assay": "pooled miR-30 sensor sort-seq; sequence = guide strand", "settings": "shRNA", "values": [{"sequence": "TCACCTTAGCATGAGATCCAAC", "sensor-assay potency score (higher = more potent)": -1.2}, {"sequence": "TTGGTGAATCTTGTCCATGGCA", "sensor-assay potency score (higher = more potent)": -0.501}, {"sequence": "TTGTCCATGGCAATACTGTAGT", "sensor-assay potency score (higher = more potent)": -0.964}, {"sequence": "TTGAATCAGCAAGTCCCGCAGC", "sensor-assay potency score (higher = more potent)": -0.492}, {"sequence": "TCTTGAATCAGCAAGTCCCGCA", "sensor-assay potency score (higher = more potent)": -0.377}, {"sequence": "TGATGTTGTGTTTCCAGTCATT", "sensor-assay potency score (higher = more potent)": -1.13}, {"sequence": "TAGTCACTGATGAAAGTCCCTT", "sensor-assay potency score (higher = more potent)": -0.346}]}]}
